Out of some 310,000 compounds screened, about 14,000 (4.5%) showed an effect of 50% or more. Effects have a minus sign here. The sample as a whole holds a higher share of strong results than the screen did.
biological target: human ether-à-go-go-related gene (hERG) potassium channel (human, UniProt Q12809); assay: primary screen, population patch clamp on CHO cells stably expressing hERG; higher = less effect of the substance
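Further: peak tail current of the secondary pulse compared with the same well before compound.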

Chain of human ether-à-go-go-related gene (hERG) potassium channel (Q12809 whole entry, looked up): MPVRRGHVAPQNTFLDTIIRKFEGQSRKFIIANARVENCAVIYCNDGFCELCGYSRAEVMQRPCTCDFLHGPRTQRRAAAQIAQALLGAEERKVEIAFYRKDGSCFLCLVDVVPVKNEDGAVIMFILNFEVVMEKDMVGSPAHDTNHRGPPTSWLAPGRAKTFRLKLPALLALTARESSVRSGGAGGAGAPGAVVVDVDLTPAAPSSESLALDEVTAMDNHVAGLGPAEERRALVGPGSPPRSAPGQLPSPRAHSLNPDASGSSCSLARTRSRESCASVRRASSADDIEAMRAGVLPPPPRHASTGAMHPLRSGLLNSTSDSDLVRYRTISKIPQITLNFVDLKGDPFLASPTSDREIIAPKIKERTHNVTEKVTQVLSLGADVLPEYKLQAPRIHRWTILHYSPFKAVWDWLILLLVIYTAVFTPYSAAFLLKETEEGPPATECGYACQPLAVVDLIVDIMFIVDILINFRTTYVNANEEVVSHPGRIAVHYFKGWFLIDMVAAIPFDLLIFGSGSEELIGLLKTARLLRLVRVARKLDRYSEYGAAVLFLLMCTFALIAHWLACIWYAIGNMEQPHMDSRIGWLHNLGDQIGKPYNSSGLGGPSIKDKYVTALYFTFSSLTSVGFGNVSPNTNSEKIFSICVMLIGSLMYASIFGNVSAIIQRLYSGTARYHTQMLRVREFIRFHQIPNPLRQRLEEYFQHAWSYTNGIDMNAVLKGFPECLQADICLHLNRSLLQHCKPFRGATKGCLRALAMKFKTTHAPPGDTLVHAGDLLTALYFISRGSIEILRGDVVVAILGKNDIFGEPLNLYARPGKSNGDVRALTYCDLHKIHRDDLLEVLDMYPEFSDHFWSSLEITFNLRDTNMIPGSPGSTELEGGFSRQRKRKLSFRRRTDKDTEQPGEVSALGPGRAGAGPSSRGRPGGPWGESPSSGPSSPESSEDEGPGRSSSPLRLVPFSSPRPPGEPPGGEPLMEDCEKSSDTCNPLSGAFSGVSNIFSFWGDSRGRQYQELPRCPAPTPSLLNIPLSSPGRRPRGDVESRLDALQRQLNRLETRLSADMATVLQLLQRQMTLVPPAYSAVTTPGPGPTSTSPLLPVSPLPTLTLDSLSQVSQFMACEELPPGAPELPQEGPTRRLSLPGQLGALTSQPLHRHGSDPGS

Row | Structure (SMILES) | hERG current change (%, negative = inhibition) at 10uM
1 | C[C@@H](C(=O)NCc1ccc(S(C)(=O)=O)cc1)[C@@H]1C[C@@]1(C)[C@@H](NC(=O)OCc1ccccc1)c1ccccc1 | -75.1%
2 | CC(=O)N1CCN(Cc2nc3cc(NC(=O)Cn4nc(C)c5ccccc5c4=O)ccc3n2C)CC1 | 17.9%
3 | CC(=O)c1c(C)oc2ccc(N(C(C)=O)S(=O)(=O)c3cccc([N+](=O)[O-])c3)cc12 | 8.76%
4 | COC(=O)c1cc(COC(=O)c2cccnc2SC)oc1C | -5.24%
5 | CC(C)(C)NCc1cc(Br)ccc1OC1CCCC1.Cl | -53.8%
6 | Cc1cccc(OS(=O)(=O)NC(=O)OCC2CCCN3CCCCC23)c1 (centres unmarked) | 15.1%
7 | COc1ccc([C@H]2CC(=O)C=C(c3cccc(CO)c3)C2)cc1OC | -63.6%
8 | CCn1nc(C)c(CNC(=O)CC2C(=O)NCCN2Cc2ccc(C)o2)c1C (centres unmarked) | -68.4%
9 | COc1ccccc1N1CCN(C(CNS(=O)(=O)c2cc(F)ccc2F)c2cccnc2)CC1 (centres unmarked) | -35%
10 | CCCNC(=O)C(Cc1ccc(OC)cc1)NC(=O)c1ccc(C#N)cc1 (centres unmarked) | -50.7%
11 | CC(=O)C1=C(O)C(=O)OC1c1ccc(Cl)cc1 (centres unmarked) | 7.92%
12 | OCCC1CN(Cc2ccc3cccc(F)c3n2)CCN1Cc1ccccc1 (centres unmarked) | -15.6%
13 | CCOC(=O)c1ccc2c(c1)n(CCO)c(C)[n+]2CC.[I-] | 10.6%
14 | CCOC(=O)CSc1nc2c(sc3ccc([N+](=O)[O-])cc32)c(=O)n1Cc1ccco1 | -32.4%
15 | CC(=O)Nc1nnc(SCC(=O)N2C(C)CCCC2C)s1 (centres unmarked) | 12.9%
16 | Cc1ccc(-c2nnc(N3CCN(C(=O)Cn4c(=O)n(C)c5ccccc54)CC3)c3ccccc23)cc1 | -28.7%
17 | CC1CCCC(C)N1NC(=S)Nc1ccc(OC(F)F)cc1 (centres unmarked) | -68.3%
18 | COc1ccc(/C(C)=N\n2cnnc2)cc1 | 6.86%
19 | COc1ccc(CN2CCNCC2)c(OC)c1OC | 9.67%
20 | O=[N+]([O-])c1ccc(-n2nnnc2-c2ccccc2)cc1 | -21.3%
21 | CC(=O)N1CCN(C(=O)COc2ccc(N(C)S(=O)(=O)c3cccs3)cc2)CC1 | -14.7%
22 | Cc1nn2c(NCCN(C)C)c3c(nc2c1-c1ccccc1)CCC3 | -26.7%
23 | Cn1c(C(=O)NCCN2CCN(c3ccccc3F)CC2)cc2c(=O)n(C)c3ccccc3c21 | -4.62%
24 | CCN(CCCNC(=O)CN1C(=O)COc2ccccc21)c1cccc(C)c1 | -11.3%
25 | CC1CCCCC1NC(=O)CCCCCn1c(=S)[nH]c2ccccc2c1=O (centres unmarked) | 7.63%

Row | Structure (SMILES) | hERG current change (%, negative = inhibition) at 10uM
26 | CCc1ccc(OCC(O)CN2CCN(CCO)CC2)cc1.Cl (centres unmarked) | -15.3%
27 | Cc1cccc(C)c1Nc1nnc(SCC(=O)NC2CCS(=O)(=O)C2)s1 (centres unmarked) | 1.96%
28 | O=C(Nc1ccc(Cc2ccncc2)cc1)c1cc(F)c(F)cc1Cl | -71.2%
29 | O=[N+]([O-])c1cccc(S(=O)(=O)N/N=C/c2ccc(O)cc2)c1 | 1.14%
30 | Cc1cc(-c2ccccc2)nc(N(C)NC(=O)c2ccc(Cl)cc2)c1S(C)(=O)=O | 0.236%
31 | Clc1ccc2c(c1)C(c1ccccc1Cl)=NCc1nnc(N3CCN(CCOc4ccccc4)CC3)n1-2.O=C(O)/C=C/C(=O)O | -72.7%
32 | CN(C)c1ccc(NC(=O)CN2CCN(CC(=O)Nc3ccc(F)cc3)CC2)cc1 | -77.1%
33 | O=C(NC(=S)N1C[C@H]2C[C@H](C1)c1cccc(=O)n1C2)c1ccc(Cl)cc1 | -8.28%
34 | CCCCN(C)C(=S)Nc1ccc(Oc2ccccc2)cc1 | -2.38%
35 | COCc1ccc(CN2CCC(C(=O)Nc3cccc(-c4cscn4)c3)CC2)o1 | -18.9%
36 | COc1cccc(C=NCC(C)N=Cc2cccc(OC)c2O)c1O (centres unmarked) | 3.33%
37 | O=[N+]([O-])c1ccc(-c2cc(-c3ccc(Cl)cc3)n[nH]2)cc1 | -4.49%
38 | O=C(NC1CCN(Cc2ccccc2)CC1)C1CCCN(S(=O)(=O)c2cccc3nonc23)C1 (centres unmarked) | -55.9%
39 | S=c1[nH]c2cnccc2n1Cc1ccccc1 | 12.4%
40 | O=C(NC(=S)NCc1ccccc1)c1ccc(Br)o1 | -7.42%
41 | Cc1ccc(SCCOCCN2CCOCC2)cc1.Cl | -1.55%
42 | Cc1cc(C(=O)Nc2cccnc2)on1 | -3.6%
43 | CN(C)CC(O)COc1cccc(OCC(O)CN(C)C)c1.Cl (centres unmarked) | 11.8%
44 | O=C(CN1N=C(c2ccccc2)CCC1=O)NCCCN1CCc2ccccc2C1 | -49.6%
45 | CCOC(=O)N1CCN(CC(=O)Nc2ccc([N+](=O)[O-])cc2C(=O)Nc2ccccc2F)CC1 | -50.7%
46 | COc1cccc(OCC(O)CN2C(C)CCCC2C)c1.Cl (centres unmarked) | 10.8%
47 | O=C(NC(=S)N1CCN(c2ccc([N+](=O)[O-])cc2)CC1)c1ccccc1 | 0.58%
48 | Cl.O=C(CCCN1CCc2[nH]c3ccc(F)cc3c2C1)c1ccc(F)cc1 | -70.4%
49 | O=[N+]([O-])c1cccc(C2N3CCCN23)c1 (centres unmarked) | 12.3%
50 | O=C(Nc1ccc(-c2nnn(CC(=O)N3CCN(C(=O)c4ccco4)CC3)n2)cc1)c1ccccc1F | -53.2%

Row | Structure (SMILES) | hERG current change (%, negative = inhibition) at 10uM
51 | COc1ccccc1CC(=O)Nc1ccc(S(=O)(=O)N2CCN(C)CC2)cc1 | 14.4%
52 | Cc1cc(C)n(-c2ccc(NC(=O)C3CCCCN3C(=O)c3sccc3C)cc2)n1 (centres unmarked) | 14.5%
53 | CCC1C(=O)CC(c2ccccc2)NC1c1ccccc1 (centres unmarked) | -21.4%
54 | CC(=O)c1ccc(Nc2ncnc3c2oc2ccccc23)cc1 | 7.05%
55 | O=C(Cn1c(=O)n(CC2CCCO2)c(=O)c2ccccc21)N1CCN(c2ccccc2)CC1 (centres unmarked) | -21.8%
56 | O=C(c1ccc(Cl)c(S(=O)(=O)N2CCCC2)c1)N1CCN(c2ncccn2)CC1 | -4.2%
57 | CCOc1ccc2nc(NCCNC(=O)c3cc(OC)c(OC)c(OC)c3)c(C#N)cc2c1 | 5.24%
58 | C/C(=N\Nc1ccccn1)c1ccc(C#N)cc1 | -19.3%
59 | COc1ccc(N(C)C(=O)CCS(=O)(=O)c2cccc3nonc23)c(OC)c1 | 1.11%
60 | COc1ccc(CNC(=O)COC(=O)[C@H](Cc2c[nH]c3ccccc23)NC(=O)c2cccs2)cc1 | -0.701%
61 | CCOC(=O)c1ccccc1NC(=O)c1ccccc1NS(C)(=O)=O | -0.0503%
62 | O=C(NCc1ccco1)c1cc2sccc2n1Cc1ccccc1 | -15.7%
63 | Fc1ccc(Cn2nnnc2CN2CCN(C3CCCC3)CC2)cc1 | -49.1%
64 | CC12CCC(C(=O)Nc3ccccc3Cl)([C@H](Br)C1=O)C2(C)C (some centres unmarked) | 15.9%
65 | COc1ccc(Cn2nnnc2CN(CCCN2CCOCC2)Cc2cc3cc(OC)ccc3[nH]c2=O)cc1 | -42.7%
66 | CC(C)Oc1c(Cl)cc(CNC(C)(C)CO)cc1Cl | 0.775%
67 | COC(=O)[C@H](Cc1ccccc1)NC(=O)N1CCCCCC1 | 13.5%
68 | NS(=O)(=O)c1ccc(F)c(C(=O)O)c1 | 8.68%
69 | CCOC(=O)c1cnc(SC)nc1Oc1cccc(NS(=O)(=O)c2ccccc2)c1 | 16.1%
70 | CCCCS(=O)(=O)Nc1ccc(Cc2ccncc2)cc1 | -50.2%
71 | COc1ccc(CN2C(=O)c3ccccc3C2=O)cc1C(=O)Nc1ccccc1N1CCOCC1 | -10.7%
72 | Cl.Nc1ccc(N2CCN(CCCCN3C(=O)C4CCCN4C3=O)CC2)cc1.O (centres unmarked) | -9.33%
73 | O=C(N=Nc1c(O)[nH]c2ccccc12)c1ccc(CN2CCOCC2)cc1 | 22.9%
74 | CCCc1nc2oc3cc(OC)ccc3c(=O)c2c(=O)n1CCc1ccccc1 | -38.3%
75 | CCCN(CCC)CCCNC(=O)C1CCC(CNS(=O)(=O)c2cccc3nsnc23)CC1 (centres unmarked) | -10.1%

Row | Structure (SMILES) | hERG current change (%, negative = inhibition) at 10uM
76 | CCOC(=O)c1cnc(Nc2ccc(OCC)cc2)nc1C | 12.6%
77 | CC(=O)Nc1ccc(NC(=O)CN2CCCC(C)C2)c(Cl)c1 (centres unmarked) | -5.17%
78 | O=C(O)CC1SC(=Nc2cccc(C(F)(F)F)c2)NC1=O (centres unmarked) | 5.13%
79 | Cc1ccccc1-n1nc(C)c2c1N=C1C(Cl)=CC(Cl)=CN1C2c1ccc(C(=O)O)cc1 (centres unmarked) | 11.9%
80 | COc1cc(/C=C2\SC(N3CCC(C)CC3)=NC2=O)ccc1O | -5.99%
81 | COc1cc(OC)cc(-c2nc(-c3ccccc3)no2)c1 | 5.45%
82 | COc1ccc(C(=O)C2CCCN(C3Cc4ccccc4C3)C2)cc1OC (centres unmarked) | -76.6%
83 | Cc1onc(-c2cccc(Cl)c2Cl)c1C(=O)O/N=C(\N)c1ccc([N+](=O)[O-])o1 | -65%
84 | COc1ccc(C(=O)Nc2ccccc2NC(=O)c2ccco2)c(OC)c1 | -21.9%
85 | O=c1[nH]c2ccc(S(=O)(=O)N3CCN(Cc4ccccc4)CC3)cc2[nH]c1=O | -1.75%
86 | CCCCNc1ccc(S(=O)(=O)c2cccc([N+](=O)[O-])c2)cc1[N+](=O)[O-] | -22.2%
87 | CC(=O)OCC(=O)N1CCN(c2ccc([N+](=O)[O-])cc2)CC1 | -63.3%
88 | C=CCOc1ccccc1C1C2=C(CC(C)(C)CC2=O)Nc2c1c(=O)n(C)c(=O)n2C (centres unmarked) | -3.8%
89 | C=CCn1c(SCc2cccc(C#N)c2)nnc1-c1ccccc1O | -30.4%
90 | COc1cc(NC(=S)NC(=O)c2ccccc2C)ccc1NC(=O)c1cccs1 | -1.24%
91 | CCCn1nc(C(=O)NNC(=O)CCCOc2ccc(OC)cc2)c2ccccc2c1=O | -8.53%
92 | COc1ccc(NC(=O)c2nn(C)c(=O)c3ccccc23)cc1S(=O)(=O)Nc1ccccc1Cl | 26%
93 | CCCCOc1ccc(CN2CCC(O)CC2)cc1 | 3.42%
94 | O=C(CSc1ccc2nnc(-c3ccccc3)n2n1)N1CCCc2ccccc21 | -62.7%
95 | CCN(CC)S(=O)(=O)c1ccc(N2CCOCC2)c(NC(=O)Cc2cccc3ccccc23)c1 | -1.03%
96 | Cc1ccc(N(Cc2ccccc2)C(=O)c2cccc(S(=O)(=O)N3CC(C)OC(C)C3)c2)cc1 (centres unmarked) | -7.01%
97 | CN(C)S(=O)(=O)c1ccc(N2CCOCC2)c(C(=O)NCc2ccc3c(c2)OCO3)c1 | -14.7%
98 | Cc1ccc(NC(=O)CC(C(=O)O)c2ccccc2)cc1 (centres unmarked) | 8.15%

From PMC4336329 (PLoS ONE, 2015)
